Measurements published in the supplement of paper PMC3334620.
Whole data set: some 33,000 sequences, median “E-score (-0.5 to 0.5)” near -0.035, cut for the highest 2% near 0.34. This excerpt belongs to a sample that is enriched for the highest values.

Target: T1, Mot3 (UniProt P54785)
T1 sequence: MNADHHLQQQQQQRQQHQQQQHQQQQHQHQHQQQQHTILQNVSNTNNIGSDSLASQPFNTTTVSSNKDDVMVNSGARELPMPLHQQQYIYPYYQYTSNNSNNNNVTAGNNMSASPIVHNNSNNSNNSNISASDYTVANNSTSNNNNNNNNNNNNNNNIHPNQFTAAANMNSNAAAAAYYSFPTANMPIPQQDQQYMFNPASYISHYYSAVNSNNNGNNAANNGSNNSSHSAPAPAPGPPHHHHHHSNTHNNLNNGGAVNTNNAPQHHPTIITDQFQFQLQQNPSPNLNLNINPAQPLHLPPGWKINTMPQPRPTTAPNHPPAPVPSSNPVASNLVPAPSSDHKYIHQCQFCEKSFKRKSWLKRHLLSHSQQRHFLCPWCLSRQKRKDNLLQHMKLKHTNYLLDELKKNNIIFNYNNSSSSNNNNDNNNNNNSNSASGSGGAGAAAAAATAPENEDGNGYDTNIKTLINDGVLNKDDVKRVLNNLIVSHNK
Test: PBM E-score (8-mer binding enrichment) (E-score (-0.5 to 0.5)); higher = stronger / more preferred TF binding
Conditions: protein concentration: 200 nM; construct: GST-full length
Experimental: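 Universal 'all 10-mer' protein binding microarrays (Agilent AMADID 015681) probed with GST-tagged S. cerevisiae TFs (full-length or DBD) made by in vitro transcription/translation (PURExpress), about 100-200 nM. Bound TF was detected with fluorescent anti-GST. Each ungapped 8-mer (which stands for itself and its reverse complement) is scored by the PBM enrichment score (E-score), a modified Wilcoxon-Mann-Whitney statistic from -0.5 to +0.5, computed with the Universal PBM Analysis Suite. Scale: above 0.35 generally sequence-specific binding.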

| Sequence | PBM E-score |
| --- | --- |
| TGCAGGAA | 0.443 |
| GACAGGAA | 0.374 |
| CTATGAAC | 0.2 |
| GCAGGACC | -0.237 |
| CCTTTACC | 0.102 |
| AGAAGGTA | 0.347 |
| AATTTTAG | 0.004 |
| CGGTCTCC | -0.283 |
| GAAGCTAC | -0.0982 |
| ACGTGCTC | 0.0193 |
| AAGGCATA | 0.321 |
| GGGCACAC | 0.178 |
| AGCGTGAA | -0.0361 |
| AGGTTGAT | -0.099 |
| GTAGCCTA | 0.177 |
| AGGCCTTC | -0.154 |
| CAATTACA | 0.378 |
| CCGATCAC | -0.0956 |
| TATGTTAA | 0.396 |
| GAATTACA | 0.366 |
| AGCTATAA | -0.0249 |
| AATGAGCT | -0.0919 |
| AATGTACA | 0.292 |
| AATAACAT | 0.349 |
| CGCACCGA | -0.27 |
| ACAGGCCT | 0.00325 |

| Sequence | PBM E-score |
| --- | --- |
| ACTAGGGG | -0.223 |
| ACGTTGTG | 0.137 |
| CTACCTAC | 0.188 |
| GTAACATA | 0.26 |
| GAACACGA | 0.187 |
| TATGTCAA | 0.363 |
| CCGAGACG | -0.0781 |
| ATCCAGCG | -0.127 |
| ATAGGGAA | 0.00264 |
| CGTGCTTC | 0.0855 |
| AGCGAAGC | -0.0443 |
| CAGCGTAC | -0.0299 |
| AAGGCACA | 0.492 |
| CAAAGAAC | 0.197 |
| GAAGGTAC | 0.438 |
| CAGAGAGC | -0.316 |
| GGACTACA | 0.102 |
| GAAGTACC | 0.00084 |
| CTTTCCTC | 0.0989 |
| ATTATGTA | 0.339 |
| GGCACGGA | 0.397 |
| ACGAACAG | -0.0228 |
| CTATTACC | 0.142 |
| GCTGTGAC | -0.128 |
| ACAACCAA | 0.00653 |
| CTGCTGAC | 0.0167 |

| Sequence | PBM E-score |
| --- | --- |
| CGGAACAA | 0.0225 |
| ATACAGGC | 0.333 |
| CAGAGCCG | -0.157 |
| GATGAAGA | -0.135 |
| AACAGGAG | 0.0835 |
| AGTGTGCC | 0.355 |
| AGTGTCAA | -0.0255 |
| AAGGCATC | 0.381 |
| ATGCCTTA | 0.342 |
| CAAAGGAC | -0.189 |
| CAAGTAGG | 0.105 |
| ATGTATTG | 0.303 |
| GGCAGGGA | -0.158 |
| GGTGCCAC | -0.168 |
| CTACTGGC | -0.182 |
| ATCGAACA | -0.0411 |
| CGACTTCC | -0.0315 |
| AAGACCAT | -0.234 |
| GAGTAATA | 0.147 |
| CCGGCGAG | -0.369 |
| GTCGTGGA | -0.26 |
| AGCACCTA | 0.199 |
| CGCGTAAA | 0.392 |
| ACAACTAG | -0.0235 |
| TTAAGTAA | 0.0348 |
| CTAGAACC | -0.0352 |

| Sequence | PBM E-score |
| --- | --- |
| ACACAGCG | 0.318 |
| ATTCTGTC | -0.0735 |
| CTAGGTAC | 0.26 |
| ATTTAACA | 0.354 |
| TACATGTA | 0.408 |
| ATGAGGCA | 0.364 |
| ACGTATCC | -0.129 |
| AGGCGTTG | 0.185 |
| AAACATGC | 0.288 |
| ACACCGGA | 0.0203 |
| CTTAGGCC | -0.0744 |
| AGAATCAC | -0.211 |
| AACCATCT | -0.143 |
| AGACATGA | 0.198 |
| GGCCTACA | 0.00717 |
| CAGAAACA | 0.0657 |
| TACAAGCA | 0.284 |
| AAGTAACC | 0.00035 |
| CATAGGCA | 0.476 |
| GTTCCTTA | 0.428 |
| CCTTAACA | 0.315 |
| ACACAGGG | 0.213 |
| ACATGCGG | 0.175 |
| CTGAACAG | -0.0714 |
| AACGTATG | 0.0662 |
| GTGTAATA | 0.375 |

| Sequence | PBM E-score |
| --- | --- |
| ATACATCC | 0.201 |
| GTGTGTTA | 0.348 |
| TCGCCCCA | -0.213 |
| CTGCAATC | -0.0301 |
| ATCCATCA | -0.0789 |
| ATGCAAGG | -0.116 |
| TACCTGCA | 0.403 |
| GCCTGTTA | 0.35 |
| TATCTTAA | 0.153 |
| ACACAGGA | 0.295 |
| CAGGAATG | -0.0291 |
| AAGCACCG | -0.206 |
| CCGCGTAA | 0.336 |
| GGGCATCA | -0.23 |
| CAGGTGCA | 0.0796 |
| GAAGATAC | -0.078 |
| CAGAAAAG | -0.0566 |
| AAGACGCA | -0.0452 |
| CACCAGGA | -0.104 |
| AACAGGAC | 0.19 |
| TGAGGCCA | 0.0399 |
| TGGCAACA | 0.118 |
| CCTAGGAC | -0.0674 |
| CGACACGC | 0.157 |
| GGCGTGTA | 0.383 |
| AGGCTCGG | 0.146 |

| Sequence | PBM E-score |
| --- | --- |
| AGTACCTC | -0.107 |
| CCTAGAAA | 0.0447 |
| ATTGTGTC | 0.139 |
| ATACTGCC | -0.204 |
| GGCAGGCC | -0.165 |
| CGAAGGAG | -0.225 |
| TGGAACCA | -0.133 |
| CACAACAC | 0.302 |
| AAGACGGC | -0.265 |
| AGAAAAGC | -0.171 |
| ACTATGTA | 0.36 |
| AGCGTGTG | 0.147 |
| CGGCAAGA | -0.115 |
| ATTACGCC | 0.102 |
| AAATATAC | 0.0863 |
| GTAGGAAA | 0.429 |
| CCAGGCAA | 0.477 |
| ATAAAGGC | 0.186 |
| ACTCCAAG | -0.0115 |
| AAGGGGGC | -0.138 |
| TGATTACA | 0.311 |
| AACCTGGG | 0.0477 |
| AAGCACAT | 0.0905 |
| ACTGGCCC | -0.252 |
| CCGTTTCA | -0.123 |
| CTACATGA | 0.361 |

| Sequence | PBM E-score |
| --- | --- |
| CCCAGTGA | -0.203 |
| CTGTAATC | 0.111 |
| ACGTGTAC | 0.343 |
| CTGGCCCA | -0.265 |
| AACACGGT | 0.353 |
| CCCCTAAG | -0.313 |
| AGGCAAGC | 0.489 |
| CGAACTAA | 0.031 |
| GGAGATAC | -0.137 |
| CATTACAA | 0.301 |
| CCCGTGTC | 0.082 |
| CCCTAGTC | -0.163 |
| ATAGCACG | -0.00445 |
| CAGGCAGG | 0.306 |
| CTTTGAAC | -0.158 |
| TACAGGCA | 0.484 |
| GTCGAACA | 0.0718 |
| AGCAGGGA | -0.167 |
| CTAGGCTA | -0.18 |
| ACCTGCTC | 0.166 |
| GCCCGATA | -0.181 |
